High-throughput results as filed in PubChem BioAssay.
Sampled rows, rich in hits. Any-hit rate of the full collection: about 11%.
IL-1B inflam inh: qHTS for Inhibitors of Inflammasome Signaling: IL-1-beta AlphaLISA Primary Screen; THP-1 LPS/ATP IL-1B secretion, AlphaLISA, 16 h; active compounds read low; activity change, % at 57.5 µM; actives 4.7% (n = 360,000); in the data active = activity change below about -50%; inconclusive = mostly about -30% to -49%; note: % is set by controls: 0 for no effect and ±100 for the full control effect
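Secreted IL-1B measured by AlphaLISA bead assay after 16 h compound exposure of THP-1 cells; compounds (final up to 57.5 uM) added 1 h before LPS (250 ng/mL) and ATP (1.25 mM) stimulation; lower signal means less secretion.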
MCF10A rerep: A quantitative high throughput screen for small molecules that induce DNA re-replication in MCF 10a normal breast cells | MCF 10A DNA re-replication, Hoechst nuclear intensity, 48 h | Potency, µM (top dose mostly 46.1 µM), inactives show top-dose activity, positive = re-replication, actives largely listed as activators | actives 2.9% (n = 350,000) | AID 624296, 2012; note: potency is the fitted concentration of half-maximal effect; % of control where 0% means no effect; nearly all actives have a fitted effect of over 50% in size
Gal4-VP16 FLuc: VP16 counterscreen qHTS for inhibitors of ROR gamma transcriptional activity | actives 3.5% (n = 310,000) | Drosophila S2 Gal4-VP16 UAS-luciferase, luminescence, 20 h | Potency, µM (titrated, usually from 53.6 µM), without a hit: top-dose activity, negative = inhibition, usual class: inhibitors;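 note: Gal4-VP16 expression switched on by copper sulfate through the metallothionein promoter; potency is the fitted concentration of half-maximal effect; % is set by controls: 0 for no effect and ±100 for the full control effect; nearly all actives have a fitted effect of over 50% in size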
RORgamma inh: qHTS for inhibitors of ROR gamma transcriptional activity; Nuclear receptor ROR-gamma (Mus musculus), P51450; Potency, µM (top dose mostly 53.6 µM), without a hit: at the top dose activity change, negative = inhibition, hits mostly inhibitors; Drosophila S2 Gal4-RORgamma UAS-luciferase reporter, 20 h; actives 5.4% (n = 310,000); note: potency is the fitted concentration of half-maximal effect; % is set by controls: 0 for no effect and ±100 for the full control effect; nearly all actives have a fitted effect of over 60% in size
Target sequence (P51450 whole entry, looked up, the tested form may be a part): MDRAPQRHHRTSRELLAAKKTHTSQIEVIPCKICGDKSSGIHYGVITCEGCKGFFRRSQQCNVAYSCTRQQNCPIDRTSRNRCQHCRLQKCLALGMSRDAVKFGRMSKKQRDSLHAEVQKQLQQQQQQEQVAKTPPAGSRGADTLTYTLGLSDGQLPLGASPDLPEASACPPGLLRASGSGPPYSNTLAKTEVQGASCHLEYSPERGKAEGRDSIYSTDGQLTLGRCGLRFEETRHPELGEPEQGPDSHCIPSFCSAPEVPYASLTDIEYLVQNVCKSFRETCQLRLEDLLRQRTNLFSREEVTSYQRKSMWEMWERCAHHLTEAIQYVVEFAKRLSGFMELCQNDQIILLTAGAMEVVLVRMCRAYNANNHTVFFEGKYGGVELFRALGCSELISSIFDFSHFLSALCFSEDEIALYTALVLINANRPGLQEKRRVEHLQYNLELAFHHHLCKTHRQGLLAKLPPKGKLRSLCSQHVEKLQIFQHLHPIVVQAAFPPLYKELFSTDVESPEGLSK
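Luminescence from a UAS-regulated Photinus luciferase reporter in stably transfected Drosophila Schneider cells is measured; decreased signal marks ROR gamma inhibition. Fusion expression is induced by 700 uM copper sulfate for 20 hr.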
SW480 rereplic: A quantitative high throughput screen for small molecules that induce DNA re-replication in SW480 colon adenocarcinoma cells. SW480 DNA re-replication, Hoechst DNA content imaging, 48 h. Potency, µM (titrated, usually from 46.1 µM), inactives show at the highest dose re-replication activation, hits mostly activators. actives 1.8% (n = 340,000). AID 624297, 2012; note: potency is the fitted concentration of half-maximal effect; % of control where 0% means no effect; nearly all actives have a fitted effect of over 55% in size
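Image-based DNA-content assay: after two days of treatment, nuclei were labelled with the DNA dye Hoechst and imaged, and hits were compounds raising the count of nuclei showing high fluorescence intensity.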
* = called active by the depositor; [ ] = dose if it differs, or a comment. Unless noted, calls come from the whole dose curve; as a rule, active = well fitted curve in the direction sought with a large enough effect; inconclusive = small, poorly fitted or top-dose-only effect, or another doubt; inactive = no such curve, though single readings can be large; an effect the other way counts as inactive or inconclusive.

CCCC#Cc1ccc2c(c1)O[C@@H](CN(C)Cc1ccc3c(c1)OCO3)[C@H](C)CN([C@@H](C)CO)S2(=O)=O was read as IL-1B inflam inh -2.6.
For COc1ccc(CNC(=O)C2CC(c3cccc(OC)c3)=NO2)cc1 (configuration not stated) the results were IL-1B inflam inh 20.9, MCF10A rerep 2.82µM*, Gal4-VP16 FLuc -13.1%, RORgamma inh inconclusive and SW480 rereplic -0.3%.
Screening Cc1ccc(-c2csc(NC(=O)Cc3ccc(F)cc3)n2)o1 returned IL-1B inflam inh -64.6*, MCF10A rerep 0.6%, Gal4-VP16 FLuc -6.1%[10 µM], RORgamma inh 10.6% and SW480 rereplic -0.9%.
Screening COC(=O)c1ccc2nc(-c3ccco3)c(Cc3ccc(OC)cc3C)n2c1 returned IL-1B inflam inh -18.3.
`COc1ccc(Nc2nc(N)c([N+](=O)[O-])c(NC3CCCCC3)n2)cc1` gave IL-1B inflam inh -95.4*, MCF10A rerep 16.4µM*, Gal4-VP16 FLuc inconclusive, RORgamma inh inconclusive and SW480 rereplic inconclusive.
For CCOc1ccc2nc(NCCCNS(=O)(=O)c3ccc(F)cc3)c(C#N)cc2c1 the results were IL-1B inflam inh 8.7, MCF10A rerep 2.06µM* and SW480 rereplic inconclusive.
COc1cc2c(cc1OC)CN(c1nc(CN3CCOCC3)nc3sc4c(c13)CCC(C)C4)CC2 (configuration not stated) was read as IL-1B inflam inh -67.7*, MCF10A rerep inconclusive, Gal4-VP16 FLuc inconclusive, RORgamma inh 11.2µM* and SW480 rereplic inconclusive.
Screening CCn1c(SCC(=O)Nc2ccc(OC)cc2)nc2nc3c(cc2c1=O)CCCC3 returned IL-1B inflam inh -82.5*, MCF10A rerep 0.0%, Gal4-VP16 FLuc -6.8%, RORgamma inh -27.3% and SW480 rereplic 11.6%.
For CCOc1ncccc1C(=O)NCc1ccccc1Cl the results were IL-1B inflam inh -8.9, MCF10A rerep 0.92µM*, Gal4-VP16 FLuc -15.7%, RORgamma inh -1.1% and SW480 rereplic inconclusive.
CCOC(=O)c1ccc(NC(=S)Nc2ccccn2)cc1 was read as IL-1B inflam inh -0.9, MCF10A rerep 0.0%, Gal4-VP16 FLuc -5.5%[0.365 µM], RORgamma inh 3.16µM* and SW480 rereplic inconclusive.
`Cc1ccc(/C=N/NC(=O)CCCOc2ccc(Cl)cc2Cl)cc1` gave IL-1B inflam inh -77.0*, MCF10A rerep 14.6µM*, Gal4-VP16 FLuc inconclusive, RORgamma inh -21.5% and SW480 rereplic inconclusive.
`CC(=O)c1c(C)[nH]c(C(=O)OCCCCN2C(=O)c3ccccc3C2=O)c1C` gave IL-1B inflam inh 17.2, MCF10A rerep 17.7%, Gal4-VP16 FLuc 8.91µM*, RORgamma inh inconclusive and SW480 rereplic 14.0%.
For COCc1ccc(CN2CCC(n3nccc3NC(=O)CCCc3ccccc3)CC2)o1 the results were IL-1B inflam inh 0.2, MCF10A rerep 4.9%, Gal4-VP16 FLuc -27.9%, RORgamma inh inconclusive and SW480 rereplic -2.6%.
COc1ccc([C@H]2CC(=O)C=C(c3ccnc4ccc(Cl)cc34)C2)cc1 was read as IL-1B inflam inh -11.9, MCF10A rerep inconclusive and SW480 rereplic inconclusive.
`O=C(N/N=C/C(Cl)=C/c1ccccc1)c1ccc2c(c1)OCO2` gave IL-1B inflam inh -16.1, MCF10A rerep inconclusive and SW480 rereplic inconclusive.
